Results from PubChem BioAssay AID1903 (Southern Research Specialized Biocontainment Screening …, 2009).
The whole screen tested about 310,000 compounds, of which about 1,200 (0.39%) were called active. How the calls were made is not given here. These entries were drawn from the full list. Entries with a potency or affinity are not part of this list.

molecular target: Large T antigen (Simian virus 40) (UniProt P03070); experiment: SV40 large T antigen inhibitors, biochemical (AID 1903); settings: SV40 large T antigen ATPase/helicase inhibition assay; at 20 µM; active compounds read high
Sequence (P03070 whole entry, looked up): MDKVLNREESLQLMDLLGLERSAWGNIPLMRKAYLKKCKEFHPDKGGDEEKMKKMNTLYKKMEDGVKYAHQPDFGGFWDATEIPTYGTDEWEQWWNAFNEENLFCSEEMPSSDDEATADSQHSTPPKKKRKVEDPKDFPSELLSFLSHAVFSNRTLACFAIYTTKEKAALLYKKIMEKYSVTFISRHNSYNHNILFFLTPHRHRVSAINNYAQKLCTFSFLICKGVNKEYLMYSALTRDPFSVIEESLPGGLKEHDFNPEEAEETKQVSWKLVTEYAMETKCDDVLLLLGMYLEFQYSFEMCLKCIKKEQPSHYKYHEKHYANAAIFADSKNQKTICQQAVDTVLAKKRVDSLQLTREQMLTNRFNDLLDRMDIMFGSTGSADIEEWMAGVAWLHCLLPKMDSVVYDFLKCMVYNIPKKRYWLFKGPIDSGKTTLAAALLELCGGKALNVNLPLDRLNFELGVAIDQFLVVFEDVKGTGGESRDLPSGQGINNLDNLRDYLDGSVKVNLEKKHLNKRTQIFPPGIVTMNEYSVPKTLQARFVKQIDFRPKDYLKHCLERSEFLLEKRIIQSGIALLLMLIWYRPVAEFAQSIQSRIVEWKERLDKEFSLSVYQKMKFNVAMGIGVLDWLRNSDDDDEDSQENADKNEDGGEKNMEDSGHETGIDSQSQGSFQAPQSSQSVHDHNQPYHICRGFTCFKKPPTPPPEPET

inhibition, inactive:
COc1cc(CN2CCCC(C(=O)Nc3ccccc3Oc3cccnc3)C2)ccc1F (stereo not drawn) 7.89%
CCOC(=O)c1[nH]c2c(c1-c1ccccc1)C(=O)CC(c1ccc(OCC)cc1)C2 (stereo not drawn) -10.4%
C=CCOc1ccc(CNCc2cccnc2)cc1 2.27%
Cn1c(N2CCN(C(c3ccccc3)c3ccccc3)CC2)nc2ccccc21 0.51%
Cc1cc2nc3c(c(C(F)(F)F)n2n1)CCCC3 3.17%
COc1ccc(/C=C2\CCc3c2nc2ccccc2c3C(=O)O)cc1OC 6.95%
COc1cc(/C=C2\CCCc3c2nc2ccccc2c3C(=O)O)cc(OC)c1O 30.3%
COc1cccc(N2CC(NS(=O)(=O)c3ccc4ccccc4c3)CC2=O)c1 (stereo not drawn) 11%
Cc1ccc(O)c(Sc2cc(C)ccc2O)c1 5.68%
Nc1ccccc1SSc1ccccc1N 22.8%
O=S(=O)(c1ccc(-c2cnc(C3CC3)o2)cc1)N1CCN(c2ccccc2)CC1 7.98%
O/N=C1\CCCc2ccc(Cl)cc21 3.89%
Cc1cc(C)n(CCc2nc(-c3cccs3)cs2)n1 0.46%
Cc1cc(C)n(CCc2nc(-c3ccc(C)o3)cs2)n1 28.1%
CC(O)c1nc2cc([N+](=O)[O-])ccc2n1Cc1ccccc1 (stereo not drawn) 7.32%
O=C(/C=C/c1cccc(Cl)c1)NCc1cccs1 -0.755%
COc1ccc(NC(=O)COc2ccc(C)c(C)c2)cc1S(=O)(=O)N1CCCCC1 5.04%
Cc1cccc(OCCn2ccnc2)c1C 12.1%
CC(C)Cn1c(=O)c(C(=O)NCc2ccc3c(c2)OCO3)c(O)c2ccccc21 -14.6%
CCOC(=O)C1(C)C=C(Nc2ccc(NC(C)=O)cc2)C(=O)N1c1ccc(NC(C)=O)cc1 (stereo not drawn) 6.98%
CCOC(=O)C1(C)C=C(Nc2ccc(C)cc2)C(=O)N1c1ccc(C)cc1 (stereo not drawn) 12.1%
COc1ccc(C)c2sc(=NC(=O)c3cccc(N4C(=O)CCC4=O)c3)n(C)c12 14.4%
COC(=O)c1c(C(=O)OC)c2ccccn2c1C(=O)c1ccccc1 10.4%
Cc1ccc(N=C(N)N=C(N)N)cc1 6.91%
Cc1ccc(-c2nc(C=Nc3ccc(O)cc3)c(O)o2)cc1 23.6%
O=C1CC(NS(=O)(=O)c2cc(F)ccc2F)CN1c1cccc(F)c1 (stereo not drawn) 4.86%
CCc1ccc[n+](-c2nc3ccccc3nc2C(=C=[N-])C#N)c1 11.3%
CN1CCN(C(=O)c2cccn(Cc3ccc(C(F)(F)F)cc3)c2=O)CC1 2.45%
COc1ccc(C2CC(=O)N3CN(Cc4ccco4)CSC3=C2C#N)cc1 (stereo not drawn) 36.8%
CCOC(=O)c1ccc(N2CSC3=C(C#N)C(c4cccs4)CC(=O)N3C2)cc1 (stereo not drawn) 28.9%
COc1ccc(OC)c(C2CC(=O)N3CN(c4ccccc4)CSC3=C2C#N)c1 (stereo not drawn) 35.4%
COc1ccc(OC)c(C2CC(=O)N3CN(c4cccc(Cl)c4)CSC3=C2C#N)c1 (stereo not drawn) 21.8%
COc1ccc(C2CC(=O)N3CN(c4ccc(C)c(Cl)c4)CSC3=C2C#N)cc1 (stereo not drawn) 34.4%
N#CC1=C2SCN(c3ccccc3)CN2C(=O)CC1c1cccs1 (stereo not drawn) 25.3%
CCOC(=O)c1ccc(N2CSC3=C(C#N)C(c4ccc(OC)cc4OC)CC(=O)N3C2)cc1 (stereo not drawn) 31%
COc1cccc(C2CC(=O)N3CN(c4cccc(Cl)c4C)CSC3=C2C#N)c1OC (stereo not drawn) 25.5%
COc1ccc(-c2nn(-c3ccccc3)cc2/C=C/C(=O)O)cc1[N+](=O)[O-] 18.4%
C#CCOCCOCCOCCNc1nc(N2CCN(C(=O)[C@H]([C@@H](C)CC)n3cc([C@@H](N)CC(C)C)nn3)CC2)nc(N2CCN(C(=O)[C@H]([C@@H](C)CC)n3cc([C@@H](N)CC(C)C)nn3)CC2)n1 3.81%
CC(C)c1ccc(NC(=O)CSc2ncccc2C(=O)Oc2cccc([N+](=O)[O-])c2)cc1 16.9%
CCc1cc2c3c([nH]c2cc1S(=O)(=O)N1CCC2(CC1)OCCO2)CCCC3=O -0.36%
CCN(C(=O)Cn1cnc2c(nc3n2CCCCC3)c1=O)c1cccc(Cl)c1 18.9%
C#CCn1c(=NC(=O)c2cc(-c3cccs3)nc3ccccc23)sc2cc(S(N)(=O)=O)ccc21 8.04%
O=C(O)C1CCCCC1C(=O)Nc1ccc(OCc2ccccc2)cc1 (stereo not drawn) 9.44%
COc1cc(/C=C/c2nc3ccccc3c(=O)[nH]2)cc(Br)c1O -2.29%
CCOC(=O)c1[nH]c2ccccc2c1NC(=O)CC(C)(C)C -0.46%
O=C(O)CCC(=O)Nc1ccc(F)cc1 12.5%
O=C(O)CCC(=O)Nc1ccc(Cc2ccc(NC(=O)CCC(=O)O)cc2)cc1 5.94%
CC1CCCC(NC(=O)C2CCN(S(=O)(=O)c3cnc[nH]3)CC2)C1C (stereo not drawn) 10.4%
COc1ccccc1N1CCN(S(=O)(=O)c2cc(C(F)(F)F)cc(C(F)(F)F)c2)CC1 4.92%
CCOC(=O)C1(C)NC(c2ccc(O)cc2)C2C(=O)N(c3ccccc3)C(=O)C21 (stereo not drawn) 2.88%
O=C(NCCO)Nc1ccc2nc(-c3ccco3)c(-c3ccco3)nc2c1 52.6%
O=C(Nc1ccc2nc(-c3cccs3)c(-c3cccs3)nc2c1)NC1CC1 -4.56%
O=[N+]([O-])c1ccc(/C=N/N2CCN(Cc3ccccc3)CC2)cc1 8.88%
CCOC(=O)/C=C/c1cnn(-c2ccccc2)c1 -1.48%
O=C1NN(c2ccc(F)cc2)C(=O)/C1=C\c1cnn(-c2ccccc2)c1 2.23%
CCN(CC)c1ccc(C=O)c(OC)c1 11.8%
CN(C)c1ccc(/C=N/N2C(=O)c3ccccc3C2=O)cc1 21.5%
Cc1ccccc1N1C(=O)c2cccc3cccc(c23)C1=O 4.81%
CCN(CC)c1ccc(C(=O)N/N=C/c2ccc(OC)cc2OC)cc1 0.86%
COCCNC(=O)CN1CCC(NC(=O)Nc2ccc(C(F)(F)F)cc2)CC1 27.4%
Cc1cc(C)nc(NNC2=CC(=[N+]3CCCCC3)CC(C)(C)C2)n1 3.95%
CNC(=O)COC(=O)CNC(=O)c1cc(Cl)cc([N+](=O)[O-])c1 6.1%
C=CCn1c(SCc2cccc(OC)c2)nnc1-c1ccncc1 5.97%
CCc1ccc(C2CC(c3ccc(Cl)cc3)=NNC2=O)cc1 (stereo not drawn) -1.48%
O=C1CCCN1c1nccs1 4.21%
Cc1ccnc(N2C3CCC2CC(O)(c2ccccc2)C3)n1 (stereo not drawn) 2.55%
COc1ccccc1N1CCN(c2nccc(C)n2)CC1 11.9%
O=c1c2ccccc2c(C=Nc2ccccc2O)c(O)n1-c1nccs1 15.8%
O=C(NCCc1c[nH]c2ccccc12)C1CCN(S(=O)(=O)c2ccccc2F)CC1 10.5%
COc1ccc(S(=O)(=O)Cc2ccc(C(=O)NCc3ccccc3)o2)cc1 7.39%
Cc1c([N+](=O)[O-])cc(S(=O)(=O)Nc2ccncc2)cc1[N+](=O)[O-] 1.66%
COc1ccc(/C=C/CN2CCN(Cc3ccc(F)cc3)C(CCO)C2)cc1 (stereo not drawn) 10.1%
O=C1NC(=O)N(c2ccccc2)C1=O 28.5%
Nc1ccc2c3c(cccc13)C(=O)N(c1ccccc1)C2=O 6.29%
CCOC(=O)C1=C(C)N(c2ccc(C)c(C)c2)C(=O)/C1=C\c1ccco1 7.58%
O=C1NC(=S)N/C1=C/C=C/c1ccccc1 -22.6%
O=C1S/C(=C\C=C\c2ccco2)C(=O)N1c1ccccc1 20.3%
COC(=O)C1=C(C)N(c2ccc(C)c(C)c2)/C(=C/c2ccco2)C1=O 13.5%
O=C1N/C(=C/c2ccc(N3CCCC3)cc2)C(=O)N1c1ccccc1 1.12%
O=C1/C(=C\c2ccco2)SC(=S)N1c1ccccc1 21.4%
O=C(OCc1ccccc1)N1CCOCCN(C(=O)OCc2ccccc2)CCOCC1 0.08%
c1ccc(N2CCN(c3nc(-c4cccs4)nc4ccccc34)CC2)cc1 17.6%
COC(=O)c1cccc(C(=O)N2CCCC(C(=O)c3ccccc3OC)C2)c1 (stereo not drawn) 2.9%
Cc1ccccc1CCNC(=O)Cn1ccc2cc(S(=O)(=O)N3CCCC3)ccc21 11.1%
CCN(Cc1ccccc1)C(=O)CCS(=O)(=O)c1ccc2c(c1)NC(=O)CO2 6.63%
COc1ccc(/C=N/NC(=O)C(C)n2nnc3ccccc32)cc1OC (stereo not drawn) -3.35%
COc1cc(Cn2nnc3ccccc32)cc(Br)c1O 29.6%
COc1ccc(Cn2nnc3ccccc32)cc1 0.77%
CN(C)c1ccc(/C=N/NC(=O)Cn2nnc3ccccc32)cc1 14.7%
COc1cccc(/C=N\NC(=O)Cn2nnc3ccccc32)c1O 34.8%
COc1ccc(/C=N/NC(=O)CCn2nnc3ccccc32)cc1 3.72%
COc1cccc(/C=N/NC(=O)CCn2nnc3ccccc32)c1 9.43%
COc1cccc(/C=N/NC(=O)C(C)n2nnc3ccccc32)c1 (stereo not drawn) 23.4%
